# Source: PubChem BioAssay AID1035 (National Center for Advancing Translational Sciences (NCATS), 2008)
# A number with no mark means an inactive call. How the calls were made is not given here.
# Experiment: HDAC Secondary Assay for qHTS Assay for Epigenetic Modulators
# Conditions: HeLa nuclear extract HDAC activity, fluorogenic substrate, 20 min; at 48 µM; hits give low values
# Source text: NIH Molecular Libraries Screening Centers Network [MLSCN] NIH Chemical Genomics Center [NCGC] MLSCN Grant: 1 X01 MH079860-01 Assay Provider: Elisabeth D. Martinez, University of Texas SW Medical Center NCGC Assay Overview: This secondary assay characterizes selected actives identified in the qHTS of the Locus Derepression (LDR) assay (PubChem AID 597). The LDR assay detects the derepression of a GFP reporter that is stably integrated in a region of the genome of murine c127i mammary cells that is presumably silenced. Compounds that cause derepression of the locus to express GFP are identified by enumerating GFP positive cells using a laser-scanning microplate cytometer. […]
# NCGC Assay Protocol Summary HeLa nuclear extracts and acetylated profluorescent substrate were incubated with vehicle, 0.5 uM TSA, or 48 uM indicated LDR compound for 20 min at ambient temperature and fluorescence was measured. Background-subtracted activity was expressed as a percent of uninhibited extract. […] For further details, see R.L. Johnson, W. Huang, A. Jadhav, C.P. Austin, J. Inglese, E.D. Martinez, A Quantitative High-Throughput Screen Identifies Potential Epigenetic Modulators of Gene Expression, Analytical Biochemistry (2007), doi: 10.1016/j.ab.2007.12.028
compound,measurement,value
CN1CSC(=S)N(C)C1,remaining HDAC activity,102%
